Out of some 5,500 compounds screened, about 2,000 (36%) were called active. Roughly 18% stayed inconclusive and do not appear here. Rule as the data show it: active = normalized growth mostly below about 0.91 (no sharp cut-off); inconclusive = no clear call, values can overlap the other calls; inactive = mostly above about 0.92. This is one part of the list.
Assay: chemical genetic growth profiling, strain panel (AID 1159580);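 also: tested at 20 µM; growth read once vehicle control cultures reached saturation at 30 °C; 1 = growth at the plate median or of vehicle wells; lower values mean less growth of the strain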
Conditions: growth OD
[1] = S. cerevisiae deletion strains, locus YAL013W, strain DEP1, stronger effect = lower value
[2] = S. cerevisiae deletion strains, locus YBR229C, strain ROT2, stronger effect = lower value
[3] = S. cerevisiae deletion strains, locus YDL101C, strain DUN1, stronger effect = lower value
[4] = S. cerevisiae deletion strains, locus YDR150W, strain NUM1, stronger effect = lower value
[5] = S. cerevisiae deletion strains, locus YEL061C, strain CIN8, stronger effect = lower value
[6] = S. cerevisiae deletion strains, locus YGR078C, strain PAC10, stronger effect = lower value
[7] = S. cerevisiae deletion strains, locus YHR030C, strain SLT2, stronger effect = lower value
[8] = S. cerevisiae deletion strains, locus YJR043C, strain POL32, stronger effect = lower value
[9] = S. cerevisiae deletion strains, locus YJR075W, strain HOC1, stronger effect = lower value
[10] = S. cerevisiae deletion strains, locus YKL190W, strain CNB1, stronger effect = lower value
[11] = S. cerevisiae deletion strains, locus YLR039C, strain RIC1, stronger effect = lower value
[12] = S. cerevisiae deletion strains, locus YLR262C, strain YPT6, stronger effect = lower value
[13] = S. cerevisiae deletion strains, locus YMR263W, strain SAP30, stronger effect = lower value
[14] = S. cerevisiae deletion strains, locus YMR307W, strain GAS1, stronger effect = lower value
[15] = S. cerevisiae deletion strains, locus YNL153C, strain GIM3, stronger effect = lower value
[16] = S. cerevisiae deletion strains, locus YNL322C, strain KRE1, stronger effect = lower value
[17] = S. cerevisiae deletion strains, locus YOL006C, strain TOP1, stronger effect = lower value
[18] = S. cerevisiae deletion strains, locus YPL055C, strain LGE1, stronger effect = lower value
[19] = S. cerevisiae deletion strains, locus YPL241C, strain CIN2, stronger effect = lower value

Measured: normalized growth

O=C(O)c1nccnc1C(=O)O
inactive: [1] 0.993 | [2] 0.991 | [3] 0.988 | [4] 0.924 | [5] 0.994 | [6] 1 | [7] 1.02 | S. cerevisiae deletion strains, locus YHR087W, strain rtc3, stronger effect = lower value 1.02 | [8] 0.972 | [9] 0.988 | [10] 1.01 | [11] 1.01 | S. cerevisiae deletion strains, locus YLR058C, strain SHM2 (second series), stronger effect = lower value 1.01 | S. cerevisiae deletion strains, locus YLR085C, strain ARP6, stronger effect = lower value 1.01 | [12] 1.03 | S. cerevisiae deletion strains, locus YML094W, strain GIM5, stronger effect = lower value 1.01 | S. cerevisiae deletion strains, locus YMR219W, strain ESC1, stronger effect = lower value 1.01 | [13] 0.991 | [14] 0.992 | [15] 1 | S. cerevisiae deletion strains, locus YNL298W, strain CLA4 (second series), stronger effect = lower value 1.01 | [16] 1.01 | S. cerevisiae deletion strains, locus YNR030W, strain Alg12, stronger effect = lower value 1.05 | [17] 1.06 | [18] 0.951 | [19] 1.01 | S. cerevisiae deletion strains, locus YPR135W, strain CTF4, stronger effect = lower value 1.05

COP(=O)(OC)OC(Br)C(Cl)(Cl)Br (stereo not drawn)
inactive: [1] 0.966 | S. cerevisiae deletion strains, locus YBR021W, strain FUR4, stronger effect = lower value 1.04 | [2] 0.947 | S. cerevisiae deletion strains, locus YCL029C, strain bik1, stronger effect = lower value 0.997 | S. cerevisiae deletion strains, locus YDL035C, strain GPR1, stronger effect = lower value 0.984 | S. cerevisiae deletion strains, locus YDL074C, strain BRE1, stronger effect = lower value 0.961 | [3] 0.988 | S. cerevisiae deletion strains, locus YDL134C, strain PPH21, stronger effect = lower value 0.994 | S. cerevisiae deletion strains, locus YDL185W, strain tfp1, stronger effect = lower value 0.989 | S. cerevisiae deletion strains, locus YDL192W, strain arf1, stronger effect = lower value 1 | S. cerevisiae deletion strains, locus YDR101C, strain arx1, stronger effect = lower value 0.999 | [4] 0.984 | S. cerevisiae deletion strains, locus YDR162C, strain NBP2, stronger effect = lower value 0.988 | S. cerevisiae deletion strains, locus YDR318W, strain mcm21, stronger effect = lower value 1 | S. cerevisiae deletion strains, locus YDR388W, stronger effect = lower value 1.01 | S. cerevisiae deletion strains, locus YDR502C, strain sam2, stronger effect = lower value 1 | [5] 0.993 | S. cerevisiae deletion strains, locus YER110C, stronger effect = lower value 0.993 | S. cerevisiae deletion strains, locus YER155C, strain BEM2, stronger effect = lower value 1 | S. cerevisiae deletion strains, locus YER167W, strain BCK2, stronger effect = lower value 0.981 | S. cerevisiae deletion strains, locus YGL078C, strain dbp3, stronger effect = lower value 1.01 | S. cerevisiae deletion strains, locus YGL086W, strain mad1, stronger effect = lower value 0.989 | S. cerevisiae deletion strains, locus YGL248W, strain PDE1, stronger effect = lower value 0.968 | [6] 0.987 | S. cerevisiae deletion strains, locus YGR135W, strain pre9, stronger effect = lower value 1.01 | S. cerevisiae deletion strains, locus YGR229C, strain SMI1, stronger effect = lower value 0.996 | S. cerevisiae deletion strains, locus YGR252W, strain gcn5, stronger effect = lower value 1.06 | [7] 1.01 | S. cerevisiae deletion strains, locus YHR079C, strain IRE1 (second series), stronger effect = lower value 0.995 | S. cerevisiae deletion strains, locus YHR094C, strain hxt1, stronger effect = lower value 1.01 | S. cerevisiae deletion strains, locus YHR129C, strain ARP1, stronger effect = lower value 0.969 | S. cerevisiae deletion strains, locus YHR200W, strain rpn10, stronger effect = lower value 0.997 | S. cerevisiae deletion strains, locus YIL066C, strain RNR3, stronger effect = lower value 0.984 | S. cerevisiae deletion strains, locus YIL073C, strain SPO22, stronger effect = lower value 1.06 | S. cerevisiae deletion strains, locus YIL125W, strain kgd1, stronger effect = lower value 1 | S. cerevisiae deletion strains, locus YIR030C, strain dcg1, stronger effect = lower value 1.01 | S. cerevisiae deletion strains, locus YJL095W, strain BCK1, stronger effect = lower value 1 | S. cerevisiae deletion strains, locus YJL134W, strain LCB3, stronger effect = lower value 0.994 | S. cerevisiae deletion strains, locus YJL168C, strain set2, stronger effect = lower value 0.997 | S. cerevisiae deletion strains, locus YJL187C, strain SWE1 (second series), stronger effect = lower value 0.965 | [8] 0.999 | [9] 0.964 | S. cerevisiae deletion strains, locus YKL009W, strain mrt4, stronger effect = lower value 0.948 | S. cerevisiae deletion strains, locus YKL068W, stronger effect = lower value 0.995 | S. cerevisiae deletion strains, locus YKL085W, strain MDH1 (second series), stronger effect = lower value 1.01 | S. cerevisiae deletion strains, locus YKL085W, strain MDH1, stronger effect = lower value 1.01 | [10] 0.997 | S. cerevisiae deletion strains, locus YKR001C, strain vps1, stronger effect = lower value 1.01 | [11] 0.997 | S. cerevisiae deletion strains, locus YLR058C, strain SHM2, stronger effect = lower value 0.979 | S. cerevisiae deletion strains, locus YLR102C, strain apc9, stronger effect = lower value 0.994 | [12] 0.99 | S. cerevisiae deletion strains, locus YLR268W, strain sec22, stronger effect = lower value 1.01 | S. cerevisiae deletion strains, locus YLR330W, strain CHS5, stronger effect = lower value 0.988 | S. cerevisiae deletion strains, locus YLR342W, strain FKS1 (second series), stronger effect = lower value 0.98 | S. cerevisiae deletion strains, locus YLR371W, strain rom2, stronger effect = lower value 0.999 | S. cerevisiae deletion strains, locus YLR418C, strain cdc73, stronger effect = lower value 0.987 | S. cerevisiae deletion strains, locus YML016C, strain PPZ1, stronger effect = lower value 0.989 | S. cerevisiae deletion strains, locus YML032C, strain rad52, stronger effect = lower value 1.01 | S. cerevisiae deletion strains, locus YML124C, strain tub3, stronger effect = lower value 1.01 | S. cerevisiae deletion strains, locus YMR078C, strain ctf18, stronger effect = lower value 1.02 | S. cerevisiae deletion strains, locus YMR223W, strain ubp8, stronger effect = lower value 1 | [13] 0.989 | [14] 1.02 | S. cerevisiae deletion strains, locus YNL067W, strain RPL9B, stronger effect = lower value 0.974 | S. cerevisiae deletion strains, locus YNL128W, strain TEP1, stronger effect = lower value 0.957 | [15] 0.971 | S. cerevisiae deletion strains, locus YNL233W, strain BNI4, stronger effect = lower value 0.978 | S. cerevisiae deletion strains, locus YNL250W, strain rad50, stronger effect = lower value 0.999 | S. cerevisiae deletion strains, locus YNL271C, strain bni1, stronger effect = lower value 1.01 | S. cerevisiae deletion strains, locus YNL298W, strain CLA4, stronger effect = lower value 1.01 | S. cerevisiae deletion strains, locus YNL307C, strain MCK1, stronger effect = lower value 1.02 | [16] 0.987 | S. cerevisiae deletion strains, locus YNR052C, strain pop2, stronger effect = lower value 1.01 | [17] 1.04 | S. cerevisiae deletion strains, locus YOL012C, strain htz1 1.23 | S. cerevisiae deletion strains, locus YOL147C, strain pex11, stronger effect = lower value 1.01 | S. cerevisiae deletion strains, locus YOR061W, strain CKA2, stronger effect = lower value 0.973 | S. cerevisiae deletion strains, locus YOR069W, strain VPS5, stronger effect = lower value 0.998 | S. cerevisiae deletion strains, locus YOR136W, strain idh2, stronger effect = lower value 1 | S. cerevisiae deletion strains, locus YOR144C, strain elg1, stronger effect = lower value 1 | S. cerevisiae deletion strains, locus YOR184W, strain ser1, stronger effect = lower value 1.01 | S. cerevisiae deletion strains, locus YOR316C, strain cot1, stronger effect = lower value 0.992 | [18] 0.99 | [19] 0.998 | S. cerevisiae deletion strains, locus YPR119W, strain clb2, stronger effect = lower value 1.01 | S. cerevisiae deletion strains, locus YPR141C, strain kar3, stronger effect = lower value 0.993 | S. cerevisiae deletion strains, locus YPR163C, strain tif3, stronger effect = lower value 1 | S. cerevisiae deletion strains, locus YPR167C, strain met16, stronger effect = lower value 0.99 | S. cerevisiae deletion strains, strain wtn01, stronger effect = lower value 1 | S. cerevisiae strains, strain wild type, stronger effect = lower value 0.994
